Laboratory results: paper PMC4336329 (PLoS ONE, 2015)
Out of some 310,000 compounds screened, about 14,000 (4.5%) showed an effect of 50% or more. Effects have a minus sign here. The list comes from a sample in which strong results are over-represented; it also holds similar structures and randomly drawn compounds.

target: human ether-à-go-go-related gene (hERG) potassium channel (human, UniProt Q12809); test: primary screen, population patch clamp on CHO cells stably expressing hERG; higher = less effect of the substance
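Note: peak tail current of the secondary pulse compared with the same well before compound.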

Chain of human ether-à-go-go-related gene (hERG) potassium channel (Q12809 whole entry, looked up): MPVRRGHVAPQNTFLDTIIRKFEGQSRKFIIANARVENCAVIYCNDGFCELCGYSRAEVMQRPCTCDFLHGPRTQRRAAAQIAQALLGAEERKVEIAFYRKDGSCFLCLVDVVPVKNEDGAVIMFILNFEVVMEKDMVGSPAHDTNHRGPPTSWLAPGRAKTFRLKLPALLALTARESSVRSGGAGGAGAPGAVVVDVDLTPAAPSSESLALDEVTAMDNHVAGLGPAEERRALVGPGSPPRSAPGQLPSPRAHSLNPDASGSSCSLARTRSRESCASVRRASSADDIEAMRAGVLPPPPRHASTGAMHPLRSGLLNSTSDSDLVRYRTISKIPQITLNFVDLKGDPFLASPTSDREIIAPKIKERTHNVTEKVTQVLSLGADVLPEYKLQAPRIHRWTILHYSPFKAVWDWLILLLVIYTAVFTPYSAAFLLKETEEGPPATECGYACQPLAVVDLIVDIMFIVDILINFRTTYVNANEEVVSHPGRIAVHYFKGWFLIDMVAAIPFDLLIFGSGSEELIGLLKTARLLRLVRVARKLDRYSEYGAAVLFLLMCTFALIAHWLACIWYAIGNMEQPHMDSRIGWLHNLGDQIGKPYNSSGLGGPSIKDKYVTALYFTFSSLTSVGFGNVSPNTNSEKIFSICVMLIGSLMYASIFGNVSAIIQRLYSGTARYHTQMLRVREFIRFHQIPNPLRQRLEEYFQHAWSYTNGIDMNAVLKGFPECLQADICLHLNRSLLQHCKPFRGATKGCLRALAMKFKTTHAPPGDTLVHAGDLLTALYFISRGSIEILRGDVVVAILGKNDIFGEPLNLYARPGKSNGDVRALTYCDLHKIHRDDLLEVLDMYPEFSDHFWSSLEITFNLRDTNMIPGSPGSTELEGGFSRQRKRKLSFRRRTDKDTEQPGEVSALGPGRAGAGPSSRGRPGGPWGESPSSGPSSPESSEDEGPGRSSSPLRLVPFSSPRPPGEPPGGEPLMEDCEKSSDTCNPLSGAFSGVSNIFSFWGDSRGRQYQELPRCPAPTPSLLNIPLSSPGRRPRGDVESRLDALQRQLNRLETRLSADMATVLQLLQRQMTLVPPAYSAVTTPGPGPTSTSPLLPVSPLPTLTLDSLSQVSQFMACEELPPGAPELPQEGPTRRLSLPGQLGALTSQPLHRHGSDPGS

Row | Compound | hERG current change (%, negative = inhibition) at 10uM [%]
1 | CCOC(=O)CC(NC(=O)C1c2ccccc2Oc2ccccc21)c1ccc(C)cc1 (stereo not shown) | 5.66
2 | CN(CCOc1ccccc1)C(=O)c1cc(S(=O)(=O)N2CCCCC2)ccc1Cl | -42.7
3 | CCC(c1nnnn1C(C)(C)C)N1CCN(Cc2ccccc2OC)CC1.Cl (stereo not shown) | -19.2
4 | Cc1ccc(NC(=O)CNc2ccccc2CN(C)C2CCCCC2)cc1 | -59.1
5 | CCOC(=O)c1cnc2c(Cl)cccc2c1NCCCN1CCOCC1 | -44.7
6 | CCOC(=O)C(=O)N(Nc1ccccc1C)c1ccccc1C | -14.3
7 | O=C1CCc2cc(S(=O)(=O)N3CCC(C(=O)NCc4ccccc4Cl)CC3)ccc2N1 | 4.83
8 | Cc1c(C)n(C)c2ccc([N+](=O)[O-])cc12 | -4.04
9 | O=C1CN=C(c2ccccc2)c2ccccc2N1 | 8.11
10 | Cc1ccccc1N1CCN(Cc2c[nH]c3ccccc23)CC1 | -62.1
11 | CCOc1ccc(Nc2c3ccccc3nc3ccccc23)cc1 | -42.4
12 | COc1ccc(-c2sc(Nc3ccccc3)n[n+]2C)c(C)c1C.[Cl-] | -1.19
13 | Cc1ccc(C)c(NC(=O)C2CCCN2C(=O)OC(C)(C)C)c1 (stereo not shown) | 1.04
14 | Fc1ccc(C(c2nnnn2C2CCCC2)N(Cc2ccco2)CC2CCCO2)cc1 (stereo not shown) | -28
15 | Cc1cc(NC(=O)CCN2CCC(C)CC2)ccc1Br.Cl | -57.6
16 | CCOC(=O)c1sc(NC(=O)CN2CCN(c3ccc(OC)cc3)CC2)nc1C | -20.6
17 | Cc1cc(C)cc(NC(=O)N2CCN(Cc3ccc4c(c3)OCO4)CC2)c1 | -59
18 | N#Cc1cccc(S(=O)(=O)Nc2c(NC3CCCCC3)c3ccccc3oc2=O)c1 | -53.9
19 | CCOc1ccc(NC(=O)C(=O)NCCN2CCN(S(=O)(=O)c3ccc(C)cc3)CC2)cc1 | 8.62
20 | Cc1cc(N2CCCCC2)nc2c(C)cccc12 | 15
21 | O=C(Cc1ccccc1)N1CCN(S(=O)(=O)c2ccc([N+](=O)[O-])cc2)CC1 | -64
22 | CCOc1ccc(CC(=O)N/N=C/c2cccnc2)cc1OCC | 14
23 | O=C(CN1C(=O)NC2(CCc3ccccc32)C1=O)NCc1ccccc1Cl (stereo not shown) | 7.01
24 | Cc1ccc(COc2ccsc2C(=O)NNC(N)=S)cc1 | 19.9

Row | Compound | hERG current change (%, negative = inhibition) at 10uM [%]
25 | CCOc1ccc2oc(=O)cc(CN3CCN(Cc4ccccc4)CC3)c2c1 | -56.7
26 | CCCn1c(SCC(=O)Nc2cccc(C(=O)OC)c2)nnc1-c1cccnc1 | -42
27 | CCN1CCN(CCC(=O)Nc2ccc(Br)c(C)c2)CC1.Cl | -30.8
28 | O=C(NC1CCCN(Cc2ccc(Cl)cc2)C1)c1c(F)ccc(F)c1F (stereo not shown) | -75.3
29 | O=C(NC1CC1)c1cc(-c2ccc(Br)cc2)nc2ccccc12 | 0.545
30 | COc1ccc(S(=O)(=O)Cc2ccc(C(=O)NC3CCC(C)CC3)o2)cc1 (stereo not shown) | -15.8
31 | CCOc1cccc2sc(N(CCN(CC)CC)C(=O)c3ccc(S(=O)(=O)N4CCCC4)cc3)nc12.Cl | -24.2
32 | Cc1ccc(NC(=O)c2cccs2)cc1S(=O)(=O)Nc1cccc(Cl)c1 | 8.25
33 | CCC(C)NCCOCCSc1ccc(Cl)cc1.O=C(O)C(=O)O (stereo not shown) | -46.9
34 | CCCCN(CC)CCNC(=O)c1cc2c(-c3ccc(Cl)cc3)nn(C)c2s1 | -74.8
35 | COc1ccccc1N1CCN(S(=O)(=O)CCNC(=O)C2CCCCC2)CC1 | -20.7
36 | OCC1(CCc2ccccc2)CCCN(CCCc2ccccc2)C1 (stereo not shown) | -70.9
37 | CCn1c(COc2cccc(C)c2)nnc1SCC(=O)Nc1cccc(C(=O)OC)c1 | -2.45
38 | Nc1ccccc1SCC1CSc2nc3ccccc3c(=O)n21 (stereo not shown) | -45.2
39 | CCN(CC)CCNC(=O)c1cc2c(s1)-c1ccccc1SC2 | -77.8
40 | COc1ccc(N(CC(=O)N2CCN(c3ccc(F)cc3)CC2)S(=O)(=O)c2c(C)n[nH]c2C)cc1 | -69.4
41 | Cc1cc(O)cc2c1C(c1ccc(F)cc1)CC1(CC(C)(C)NC(=S)N1)O2 (stereo not shown) | 14.2
42 | CCOCCCN(C(=O)c1snc(C(N)=O)c1N)C(C(=O)NCCC(C)C)c1ccc(Cl)cc1 (stereo not shown) | -68.1
43 | CS(=O)(=O)c1cccc(C(=O)NCc2ccc(F)cc2)c1 | 0.5
44 | COc1ccc(C2C(C(=O)N3CCN(c4ccccn4)CC3)CCC(=O)N2c2ccc(OC)cc2)cc1 (stereo not shown) | -47.3
45 | CN1CCN(C(=O)c2cc3ccccc3oc2=O)CC1 | 6.08
46 | Cc1nn(C)cc1/C=N/NC(=O)Cn1nccc1C | -1.28
47 | O=C(c1sc2ccccc2c1Cl)N1CCN(CCc2ccccn2)CC1 | -60.5
48 | CC(Oc1ncnc2ccccc12)C(=O)Nc1cccc(S(=O)(=O)N2CCOCC2)c1 (stereo not shown) | -11.3

Row | Compound | hERG current change (%, negative = inhibition) at 10uM [%]
49 | COc1ccc(-c2cc(CNS(=O)(=O)c3cc(OC)ccc3OC)on2)cc1 | 6.1
50 | c1ccc(-c2csc(N3CCN(c4ccccn4)CC3)n2)cc1 | -1.09
51 | CC(C)CN(C(=O)COC(=O)c1ccc2c(c1)NC(=O)CS2)C1CCS(=O)(=O)C1 (stereo not shown) | 13.1
52 | CN(CC(=O)Nc1ccc(Cl)c(C(F)(F)F)c1)C(=O)CNC(=O)C1CCCCC1 | -31.5
53 | Cc1cc(C)c2c(N)c(C(=O)c3cccc(Cl)c3)sc2n1 | 1.67
54 | C=CCN1CC(C(=O)N2CCC(Cc3ccc(Cl)cc3)(C(=O)OCC)CC2)CC1=O (stereo not shown) | -72.4
55 | CSc1ccccc1C(=O)Nc1nc2ccccc2[nH]1 | 2.78
56 | CCOC(=O)CN1C(=O)C(O)(CC(=O)c2cccc(OC)c2)c2ccccc21 (stereo not shown) | 5.13
57 | CCn1cc2nc(SCC(=O)Nc3ccc(F)cc3F)n(Cc3ccccc3)c(=O)c2n1 | -40
58 | Cc1cc(C)n(-c2nncn2/N=C/c2ccccc2F)n1 | 3.06
59 | CSc1ncccc1C(=O)N1CCCC(CCC(=O)NCc2ccccc2F)C1 (stereo not shown) | 6.52
60 | O=C(NNc1ncnc2c1cnn2-c1ccc(F)cc1)c1cccs1 | 6.55
61 | COc1ccc(NC(=O)c2cn(CCC#N)nc2-c2cccs2)cc1 | -11.3
62 | Cc1ccc(-n2c(SCn3nnc4ccccc4c3=O)nnc2-c2cccnc2)c(C)c1 | -39.3
63 | Cc1c(CN2CCN(CC(C)C)C(CCO)C2)[nH]c2ccc(Cl)cc12 (stereo not shown) | -34.4
64 | Cc1nnc(NC(=O)CSc2ccc([N+](=O)[O-])cn2)s1 | 17.9
65 | CC1CCN(S(=O)(=O)c2cc(C(=O)N3CCN(c4ncccn4)CC3)ccc2Br)CC1 | -72.4
66 | CCCCn1c(CN2CCN(CCO)CC2)nc2ccccc21 | -66
67 | CC(Sc1nnc2ccccn12)C(=O)NCc1ccc2c(c1)OCO2 (stereo not shown) | 4.95
68 | O=C(Nc1cccc(Cl)c1)OC1CN2CCC1CC2 (stereo not shown) | 29.5
69 | CC1(C)CC(=O)c2cc(OCC(=O)NCCN3CCCc4ccccc43)ccc2O1 | -47.5
70 | CC(NC(=O)CCC(=O)NCc1ccc(F)cc1)c1ccccc1 (stereo not shown) | 13.3
71 | Cc1ccc(N(CC(=O)NCc2ccco2)C(=O)CCC(=O)Nc2nccs2)cc1 | -1.5
72 | CNC(=S)Nc1cc(C)ccc1OC(F)F | 2.85

Row | Compound | hERG current change (%, negative = inhibition) at 10uM [%]
73 | O=C(Cn1cnnn1)NCc1ccccc1 | 29.6
74 | COc1ccc(C(=O)CCN2CCc3cc(OC)c(OC)cc3C2)cc1.Cl | -69.1
75 | CCC1CCCCN1CC(=O)c1c(C)[nH]c2cc(C)ccc12 (stereo not shown) | -27.7
76 | Cc1c(NC(=O)c2ccc(F)cc2)c(=O)n(-c2ccccc2)n1C | 11.2
77 | COC(=O)c1sc2nc(SCc3cccc(Cl)c3)n(N)c(=O)c2c1C | 1.39
78 | Cc1ccc(OC2CCN(C(=O)C3CCC(=O)N(C4CC4)C3)CC2)cc1 (stereo not shown) | -15.8
79 | Cc1cc(C(=O)Nc2ccc3ccccc3c2)oc1C | -68.1
80 | O=C(NC(NC1CCS(=O)(=O)C1)C(Cl)(Cl)Cl)c1cccc(Cl)c1 (stereo not shown) | -7.37
81 | O=C(NCCc1c[nH]c2ccccc12)/C(=C\c1cccnc1)NC(=O)c1cccs1 | -17
82 | Nc1c(-c2ccccc2Cl)cnn1-c1cccc([N+](=O)[O-])c1 | -49.4
83 | COc1ccc(-c2nnc(SCC(=O)Nc3sc4c(c3C#N)CCCC4)n2-c2ccccc2)cc1 | 15.4
84 | CCN1CCN(CCCNC(=O)c2ccc(NC(=O)C3=C(C)OCCS3)cc2)CC1 | 17.6
85 | Cl.Fc1ccc(CCNCc2ccccc2Cl)cc1 | 1.24
86 | Nc1n[nH]c(-c2ccc([N+](=O)[O-])cc2[N+](=O)[O-])n1 | 15.4
87 | COc1ccc(NC(=O)CN2CCc3ccccc3C2)c(OC)c1 | -6.9
88 | CC1CCCN(C(=O)C2CCN(Cc3ccc4c(c3)OCO4)CC2)C1.O=C(O)C(=O)O (stereo not shown) | -0.604
89 | Cc1ccc(-n2cc(CNC(C)c3cnn(C)c3C)c(-c3ccc(F)cc3)n2)cc1 (stereo not shown) | -30.7
90 | NC(=O)C1(N2CCCCC2)CCN(C(=O)c2ccc(C#CC3(O)CCCCC3)cc2)CC1 | -6.21
91 | COCCNC(=S)N1CCN(c2ccc(Cl)cc2)CC1 | -12.9
92 | COc1ccc(CCNC(=S)N2CCN(S(=O)(=O)c3ccccc3F)CC2)cc1 | -3.68
93 | CCCCCN(C(=O)CCC(=O)OCc1ccccc1Cl)c1c(N)n(CCCC)c(=O)[nH]c1=O | -49.8
94 | O=C(c1cc2ccccc2o1)N1CCN(Cc2ccc3c(c2)OCO3)CC1 | -22.1
